Data taken from ChEMBL document CHEMBL4513216, “Probing the Open Global Health Chemical Diversity Library for Multistage-Active Starting Points for Next-Generation Antimalarials” (ACS Infect Dis, 2020).
The whole screen tested about 65,000 compounds, of which about 2,100 (3.2%) showed an effect of 50% or more. The median lay at about -52%. This excerpt belongs to a sample that is enriched for strong results.

Test system: Plasmodium falciparum
Assay: Screen against P. falciparum Asexual Blood Stage (ABS), at 5uM
Assay type: functional, Dd2
Conditions: tested at 5 uM

Row | SMILES | INHIBITION
1 | COCCN1CC=C(c2cccc(OC)c2)CC1 | 13.9%
2 | Cc1nc(N2C[C@H]3CC[C@@H](C2)N3)nc2cc(S(C)(=O)=O)ccc12 | -46.7%
3 | CN1CCCC1c1cccc(Cc2ccc(F)cc2)n1 (stereo unspecified) | 62.1%
4 | O=C(Nc1ccccc1)[C@H]1CN2CCC1C[C@@H]2Cn1cc(CO)nn1 (stereo partly specified) | -50.4%
5 | Cn1ccnc1CN1CC2(CCN(Cc3ccncc3)C2)C1 | -45.8%
6 | COCCN1CCOCC2(C1)CN(C(=O)c1conc1C)CCO2 (stereo unspecified) | -10.5%
7 | O[C@@]1(CNCCCOc2cccnc2)CCCN2CCCC[C@@H]21 | -36.8%
8 | Cc1cc(C)c2[nH]c(C)c(CC(=O)N(C)CCN(C)C)c2c1 | 61.9%
9 | c1cnc(NC[C@@H]2CCC[C@@H]3CN(Cc4cccnc4)C[C@@H]32)nc1 | 42.2%
10 | CN(C)C(=O)[C@H]1C[C@H]2OCC[C@H]2N(Cc2ccccn2)C1 | -13.3%
11 | C[C@@H]1CN2C[C@H](O)CC2CN1Cc1ccncc1 (stereo partly specified) | -64.4%
12 | NCC1(c2cccc(C(F)(F)F)c2)CCCCC1 | 2.74%
13 | CN(Cc1cccc(F)c1)C(=O)CS(=O)(=O)Cc1c(Cl)cccc1Cl | 82.7%
14 | Cc1cccnc1N1CC2(CCN(Cc3cccnc3)C2)C1 | -50.1%
15 | CCC[C@H]1CN(c2nc(CO)cs2)C[C@@H]1NC(=O)C1(COC)CC1 | 71.7%
16 | COCCN1CCC2(CC1)C(=O)Nc1ccc(C(=O)NC(C)C)cc12 | -102%
17 | O=C(c1ccc(-n2ccnc2)nc1)N1CCN2CCCCC2C1 (stereo unspecified) | -56.6%
18 | Cc1ccsc1CN(Cc1cccnc1)C1CC(C)(C)NC(C)(C)C1 | 81.4%
19 | COC[C@H]1CC[C@@H]2[C@@H](CCN2Cc2ccco2)O1 | -128%
20 | Cc1ccc2nc(C)cc(C(=O)N[C@H]3COC[C@@H]3N3CCOCC3)c2c1 | -169%
21 | CN(C)[C@@H]1CN(C(=O)Cc2ccsc2)[C@@H]2CCCO[C@H]12 | 32.7%
22 | Cn1ccnc1CN1CCCC(CCc2ccc(F)c(F)c2)C1 (stereo unspecified) | 74.5%
23 | Cc1ccc2[nH]c(-c3cn(C4CCNCC4)nn3)nc2c1C | 85.5%
24 | CN1CCN(Cc2ccccc2Oc2nccc3occc23)CC1 | 77.4%
25 | CNC(=O)c1ccc2c(c1)C1(CCN(CC(C)C)CC1)C(=O)N2 | -15.5%
26 | CN(Cc1nccs1)c1nc(-c2ccccn2)nc2c1CCNCC2 | 83.7%

Row | SMILES | INHIBITION
27 | c1cncc(-c2ccc3c(c2)CCC32CCNCC2)c1 | 86.9%
28 | CNC(=O)CN1CCOCC2(CCCN(Cc3cccnc3)C2)C1 (stereo unspecified) | -8.58%
29 | CN1CCO[C@H]2CN(C(=O)c3ccoc3)C[C@H]21 | -144%
30 | COc1ccc(C)cc1CC(=O)N1CCN(CC(C)O)CC1 (stereo unspecified) | -34.3%
31 | CC(C)=CCN1C(=O)[C@@H]2CC[C@H]1CN(Cc1cccnc1N)C2 | -11.1%
32 | O=C(Cc1ccccc1Cl)N1CCN(CC(O)COCCO)CC1 (stereo unspecified) | 58%
33 | CN1CCO[C@@H]2CN(S(=O)(=O)c3cccnc3)C[C@@H]2C1 | -79%
34 | Cn1c(CN2CCCCC2)cc(=O)c(O)c1CN1CCCCC1 | 81.8%
35 | O=C(c1cc2cc(F)ccc2[nH]1)N1CCC(Nc2ccc(F)cc2)CC1 | -1.01%
36 | CCOCC(O)CN1CCN(C(=O)Cc2ccc3c(c2)CCO3)CC1 (stereo unspecified) | -3.91%
37 | Cc1nn(C)c(C)c1CN1CCNCC1 | -133.5%
38 | CC(C)(C)c1nc(CN(Cc2cccnc2)C2CN3CCC2CC3)no1 (stereo unspecified) | -29.7%
39 | Cc1ccc2nc(CN(C)Cc3n[nH]c4c3CCCCC4)[nH]c2c1C | 85.8%
40 | COc1cccc(CC(C)NC(=O)NCCc2cccnc2)c1 (stereo unspecified) | -58.4%
41 | OCCN1CCC(c2cncc(-c3cccc(Cl)c3)n2)CC1 | 71.1%
42 | CC(=O)c1cc(CC(=O)N2CCN(CCOc3ccccc3)CC2)cs1 | 7.62%
43 | COCCN1CCC12CCN(c1ncccn1)C2 (stereo unspecified) | -86.1%
44 | CC(=O)N1C[C@H]2CNC[C@@]2(C(=O)NCCCOc2cccnc2)C1 | -133%
45 | CCOC(=O)C1(Cc2ccccc2)CCCN(Cc2nccn2CC)C1 (stereo unspecified) | 71.1%
46 | Cc1ccccc1C1(C(=O)NCCN2CCCC(C)C2)CCOCC1 (stereo unspecified) | 88.1%
47 | O=C(c1ccc(Cl)cc1-n1cnnn1)N1CCC2(CC1)OCCO2 | -52.7%
48 | O=C(C1CCOCC1)N1CCC2(CCNCC2)C1 | -36.9%
49 | CCN1CCN(C)C(=O)C12CCN(C(=O)Cc1ccccn1)CC2 | -113%
50 | NCCn1nc(C2CCN(Cc3ccccc3Cl)C2)c2nccnc21 (stereo unspecified) | 80.1%
51 | COCCN1CCN(c2cccc(C)n2)Cc2ccc(C)nc21 | -14.7%
52 | Cc1cccc(CN2CCN(C(=O)N(C)C)[C@@H]3CS(=O)(=O)C[C@@H]32)n1 | -85.1%

Row | SMILES | INHIBITION
53 | Cc1ccc2c(c1)C(NC(C)C)CC21CCNCC1 (stereo unspecified) | -41.2%
54 | CS(=O)(=O)NCC1CCCN(Cc2ccccc2F)C1 (stereo unspecified) | 89.2%
55 | CC(C)c1nn(C)c(Cl)c1CNCC(O)c1cccc(F)c1 (stereo unspecified) | 82.4%
56 | CS(=O)(=O)c1ccc(CC(=O)N2CCN3CCNC(=O)C3C2)cc1 (stereo unspecified) | -50.4%
57 | Cn1ccc(CN2CCCC23CCNCC3)n1 | -53.7%
58 | CCC(=O)NCC(=O)NC(Cc1ccccc1)c1sccc1C (stereo unspecified) | 85.5%
59 | Cc1cccnc1CN(C)CC1(O)CCCN(CC2CCCCC2)C1=O (stereo unspecified) | 44.3%
60 | CC(C)(C)c1n[nH]c(C2CN(CC3CCC3)CCO2)n1 (stereo unspecified) | -108%
61 | Cc1cnn(CC(C)NCc2cc(C#N)ccc2F)c1 (stereo unspecified) | -49.9%
62 | Cc1ccc2c(c1)C(N(C)C)CC21CCN(CCO)CC1 (stereo unspecified) | 74.8%
63 | CN(C)Cc1cncc2c1CCN(Cc1ccoc1)C2 | -67.1%
64 | Cc1cccc(N2CCC(NC(C)c3cccs3)CC2)n1 (stereo unspecified) | -22.7%
65 | Cc1nc(C2(NCc3cccc(F)c3F)CCCCC2)no1 | -42.2%
66 | c1cnc(NC[C@@H]2CCC[C@@H]3CN(Cc4csnn4)C[C@@H]32)nc1 | 47.7%
67 | CN(C)[C@@H]1CN(Cc2cccnc2)C[C@H]1c1cn(C)c2ccccc12 | 71.9%
68 | Cc1ccc2[nH]c(CN(C)Cc3n[nH]c4c3CCC4)nc2c1 | 82.3%
69 | CCOc1ccc2ccccc2c1CNCC1CCS(=O)(=O)C1 (stereo unspecified) | 74.9%
70 | CCC(CC)CN1CCC2(CCCN(c3ncccn3)C2)C1 (stereo unspecified) | 62.6%
71 | CCc1noc(C(C)N2CCN(CC)CC2)n1 (stereo unspecified) | -70%
72 | Cc1noc(C)c1CN1CC[C@@H]2O[C@@H](COCC(C)C)CC[C@@H]21 | -49.5%
73 | O=C(C1CCOCC1)N1C[C@H]2CNC[C@H]2C1 | 52.6%
74 | CC(C)N1CCCC(Cc2nccnc2Cl)CC1 (stereo unspecified) | -7.14%
75 | CC(Cn1cccn1)NCC(=O)N(C)Cc1ccsc1 (stereo unspecified) | -27.7%
76 | Cc1ccc(N2CC[C@@H]3[C@@H]2CCN3Cc2ccsc2)nn1 | -103%
77 | O=C(c1ccncc1F)N1C[C@@H]2OCCN(CC3CC3)[C@@H]2C1 | -66.6%
78 | Cc1cc(C)n2nc(C(=O)N[C@H]3C[C@H]4CN(C)CCN4C3)cc2n1 | -13.9%

Row | SMILES | INHIBITION
79 | Cn1ccnc1NC[C@@H]1CCC[C@@H]2CN(Cc3cccnc3)C[C@@H]21 | -26.3%
80 | Clc1ccccc1C1(c2ccnc(C3CCCC3)n2)CCNCC1 | 83%
81 | O=C(O)[C@@H]1CN(CC(=O)N2CCCCCC2)C[C@H]1c1ccc(F)cc1 | -66.2%
82 | Cc1cccc(CN2CCN3C[C@H](Oc4cncnc4)C[C@H]3C2)n1 | -87%
83 | CCN1C[C@@H]2CN(c3cc(OC)ncn3)CCC[C@]2(C(=O)O)C1 | -22%
84 | COc1cccc(C2SCC(=O)Nc3ccsc32)c1OC (stereo unspecified) | -4.19%
85 | CNc1nc(C(=O)N2C[C@@H]3CCN(C)[C@@H]3C2)cs1 | -94.9%
86 | CN1CCOCC2(CCCN(C(=O)Cc3ccncc3)C2)C1 (stereo unspecified) | -195%
87 | Cc1cccc(C2(NCCCS(C)(=O)=O)CCCC2)c1 | 88.9%
88 | CC(C1CCN(Cc2c(Cl)ccc(O)c2Cl)CC1)N1CCN(C)CC1 (stereo unspecified) | 87.2%
89 | OC(CNCc1ccccc1C(F)(F)F)c1ccccc1 (stereo unspecified) | 82.4%
90 | Cc1cc(N2CCCC(O)(CN(C)C)C2)c2cc3c(cc2n1)OCO3 (stereo unspecified) | 80.2%
91 | Cn1cc(C(=O)N2CC[C@@H]3[C@@H]2CCN3Cc2ccncc2)cn1 | -137%
92 | O=C(Cn1ccc2c(Cl)cccc21)N1CCC2(CC1)OCCO2 | -85.8%
93 | Cc1noc(C)c1CN1CC[C@H]2OCC[C@@]2(C(=O)NCC2CC2)C1 | -139%
94 | CCc1ccc(CNCC2CCN(CCO)CC2)cc1 | 84.2%
95 | c1cncc(OC[C@]23COC[C@H]2CN(Cc2ccsc2)C3)c1 | 20.3%
96 | CN(C)c1nccc(N2CCO[C@H]3CN(Cc4ccco4)C[C@H]32)n1 | -22%
97 | COCC(=O)NC[C@H]1C[C@@H]2CCN1C[C@@H]2CN(C)c1ccccc1 | -64.8%
98 | NC1CCc2nc(-c3cccnc3)nc(Nc3ccc(F)cc3)c2C1 (stereo unspecified) | 87.1%
99 | COCC(=O)NC[C@H]1C[C@@H]2CCN1C[C@@H]2CN1CCc2ccccc21 | 27.2%
100 | O=C(Cc1cnc(-c2c(Cl)cccc2Cl)s1)N1CCC2(CC1)OCCO2 | -87.1%
101 | O=C(NCC1CC[C@@]2(CNCCOC2)O1)c1cccnc1 (stereo partly specified) | -65.9%
